# Results filed as inconclusive are left out. Active and inactive are the calls of the source. Calls come from the whole dose curve.
# Assay: qHTS assay for small molecules that induce genotoxicity in human embryonic kidney cells expressing luciferase-tagged ATAD5 - cell viability (AID 651634); note: nearly all actives have a fitted effect of over 25% in size
# Settings: HEK293T ATAD5-luc cells viability, CellTiter-Fluor, 15.5 h; series mostly up to 83.3 µM; activity, negative = cytotoxicity: at the top concentration
# Excerpt: National Center for Advancing Translational Sciences [NCATS]
# NIH Chemical Genomics Center [NCGC]
# U.S. Environmental Protection Agency [EPA]
# National Institutes of Environmental Health Sciences [NIEHS]
# National Toxicology Program [NTP]
# U.S. Food and Drug Administration [FDA]
# Enhanced Level of Genome Instability Gene 1 (ELG1; human ATAD5) protein levels increase in response to various types of DNA damage. Using a luciferase reporter-gene tagged with ElG1, a cell-based assay [developed by Kyungjae Myung, NHGRI, NIH] was used to measure the induction of ATAD5 in human embryonic kidney cells (HEK293T). So, increase in luciferase activity can be used to identify the compounds that cause genetic stress. In addition to genotoxicity, these cells were also used to test for cytotoxicity by measuring the protease activity within live cells.
# Tox21 Assay Protocol Summary:
# For cytotoxicity screening, 2,000 cells in 5 uL/well were dispensed into white, solid-bottom 1536-well plates using a Multidrop Combi (Thermo Scientific) dispenser. Following transfer of 23 nL compound or DMSO vehicle by a pin tool, the plates were incubated 15.5 hr at 37C and 5% CO2. 1 ul CellTiter-Fluor reagent (Promega, Madison, WI) was then added to each plate and following 30 min incubation at 37C, fluorescence intensity was quantified on a ViewLux CCD-based plate reader.
# % is set by controls: 0 for no effect and ±100 for the full control effect.
SMILES,"activity, negative = cytotoxicity",Potency
O=C(O)C(=O)Nc1cccc(-c2nn[nH]n2)c1,16.4% (inactive),
O=C1CC[C@H](C(=O)N2CCCCC2)N1,6.59% (inactive),
CCCCC(CC)C(=O)OC(C)C (stereo not given),15.2% (inactive),
Cc1oc(=O)oc1CN1CCN(c2cc3c(cc2F)c(=O)c(C(=O)O)c2n3C(C)S2)CC1 (stereo not given),4.49% (inactive),
CCOc1ccc(NC(=O)OC(C)C)cc1OCC,-1.32% (inactive),
F[Si-2](F)(F)(F)(F)F,,inactive
Oc1ccccc1Cc1ccccc1O,3.81% (inactive),
Cc1ccccc1OCC1CO1 (stereo not given),8.89% [at 95.3 µM] (inactive),
CCCOC(=O)CCCCC(=O)OCCC,5.52% (inactive),
C[C@H](CCC(=O)O)[C@H]1CC[C@H]2[C@@H]3[C@H](O)C[C@@H]4C[C@H](O)CC[C@]4(C)[C@H]3C[C@H](O)[C@]12C,,inactive
O=C1OC(=O)c2ccccc21,-18.3% (inactive),
O=[Si]=O,9.38% (inactive),
NC(=O)NC(=O)Cc1ccccc1,4.92% (inactive),
c1ccc(CNc2ncnc3nc[nH]c23)cc1,7.25% (inactive),
CCCCCCCCCCC,2.28% (inactive),
CCCCC(C)C(=O)O (stereo not given),18.5% (inactive),
O=C1OC(=O)c2cc(Oc3ccc4c(c3)C(=O)OC4=O)ccc21,5.63% (inactive),
CC(C)(c1ccc(Oc2ccc3c(c2)C(=O)OC3=O)cc1)c1ccc(Oc2ccc3c(c2)C(=O)OC3=O)cc1,-12% (inactive),
CN[C@@H]1[C@H](O)[C@H](NC)[C@H]2O[C@@]3(O)C(=O)C[C@@H](C)O[C@H]3O[C@@H]2[C@H]1O,19.2% [at 39.1 µM] (inactive),
CCCCC(=O)N(C)C,3.1% (inactive),

SMILES,"activity, negative = cytotoxicity",Potency
CCOC(=O)C(C)(C)C,13.3% [at 95.3 µM] (inactive),
COc1ccc(NS(=O)(=O)c2ccc(N)cc2)nn1,7.13% [at 39.1 µM] (inactive),
CCOC(=O)OCC/C(SC(=O)OCC)=C(\C)N(C=O)Cc1cnc(C)nc1N,-13.1% (inactive),
CC(C)=CC(C)(C)C,11% (inactive),
CC(C)SCc1ccco1,11.5% [at 39.1 µM] (inactive),
CC1=CC[C@H](CC=O)C1(C)C,8.69% (inactive),
O=S1(=O)CCCC1,35.6% [at 95.3 µM] (inactive),
O=C(O)/C=C/c1ccccc1,,inactive
C=COCCOCCOC=C,-11.9% (inactive),
CCCCC(CC)COC(=O)c1ccccc1 (stereo not given),17.9% (inactive),
Nc1c(NC/C=C\COc2cc(CN3CCCCC3)ccn2)c(=O)c1=O,-19.7% (inactive),
O=c1[nH]c(=O)c2[nH]c(=O)[nH]c2[nH]1,,inactive
C=CCOC(=O)c1ccc(C(=O)OCC=C)c(C(=O)OCC=C)c1,17.6% (inactive),
SCCSCCS,-8.96% (inactive),
CC(C)(C)NCCO,10.7% (inactive),
CC(=O)OC(C)(C)Cc1ccccc1,7.8% (inactive),
C[C@H](CCC(=O)NCC(=O)O)[C@H]1CC[C@H]2[C@@H]3[C@H](O)C[C@@H]4C[C@H](O)CC[C@]4(C)[C@H]3C[C@H](O)[C@]12C,10.3% (inactive),
CC(C)c1ccccc1O,6.89% (inactive),
CCCCOC(=O)[C@@H](C)Oc1ccc(Oc2ccc(C(F)(F)F)cn2)cc1,12.2% [at 95.3 µM] (inactive),
Cc1nc([N+](=O)[O-])cn1-c1ccc([N+](=O)[O-])cc1,8.28% (inactive),
